# In PubChem BioAssay (Tox21):
# Records with an inconclusive call do not appear. Calls of active or inactive are those of the source. Calls come from the whole dose curve; as a rule, active = well fitted activation curve with a large enough effect in the repeat runs; inconclusive = weak or mixed curves; inactive = no such curve, though single readings can be large or run the other way.
# Molecular target: Aryl hydrocarbon receptor (Homo sapiens) (UniProt P35869)
# Assay: qHTS assay to identify small molecule that activate the aryl hydrocarbon receptor (AhR) signaling pathway (AID 743085); note: nearly all actives have a fitted effect of over 15% in size;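 for activation: HG2L7.5c1 human HepG2 liver cells with stably integrated DRE-driven firefly reporter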
# Conditions: HepG2 AhR-luc (HG2L7.5c1), luciferase, 24 h; series mostly up to 70.3 µM; activation: at the top concentration
# From the text: U.S. Tox21 Program National Center for Advancing Translational Sciences [NCATS] NIH Chemical Genomics Center [NCGC] U.S. Environmental Protection Agency [EPA] National Institutes of Environmental Health Sciences [NIEHS] National Toxicology Program [NTP] U.S. Food and Drug Administration [FDA] Tox21 Assay overview: The Aryl hydrocarbon Receptor (AhR), a member of the family of basic helix-loop-helix transcription factors, is crucial to adaptive responses to environmental changes. AhR mediates cellular responses to environmental pollutants such as aromatic hydrocarbons through induction of phase I and II enzymes but also interacts with other nuclear receptor signaling pathways. A cell based HepG2-AhR-luc assay (HG2L7.5c1 cell line, developed by Dr. Michael S. Denison, University of California at Davis, was used to assess the activation of AhR. HepG2 (human hepatocellular carcinoma) cells were stably transfected with an Ah receptor-responsive firefly luciferase reporter gene plasmid containing 20 dioxin responsive elements and luciferase reporter gene. Increased luciferase activity can be used to identify the compounds that induce AhR activation.
# Tox21 Assay Protocol Summary: 4000 cells in 5 uL/well were dispensed into white wall/solid bottom 1536-well plates using a Multidrop Combi (Thermo Fisher Scientific Inc., Waltham, MA) dispenser. After the assay plates were incubated at 37C for 5 h, 23 nL of compound or DMSO vehicle was transferred to the assay plates by a pintool station (Kalypsys, San Diego, CA). The plates were incubated at 37C for 24 hr. After 1 ul/well of CellTiter-Fluor reagent (Promega, Madison, WI) was added into the assay plates using a Flying Reagent Dispenser (FRD) (Aurora Discovery, CA), the assay plates were incubated at 37C for 30 min. The fluorescence intensity in the plates was measured using a ViewLux plate reader (PerkinElmer, Shelton, CT), followed by the addition of 4 uL of ONE-Glo Luciferase Assay reagent (Promega) using an FRD (Aurora Discovery). After the assay plates were incubated at room temperature for 30 min, luminescence intensity was measured using a ViewLux plate reader (Perkin Elmer).
# % is set by controls: 0 for no effect and ±100 for the full control effect; potency is the fitted concentration of half-maximal effect.
# Sequence of Aryl hydrocarbon receptor (Homo sapiens) (P35869 whole entry, looked up): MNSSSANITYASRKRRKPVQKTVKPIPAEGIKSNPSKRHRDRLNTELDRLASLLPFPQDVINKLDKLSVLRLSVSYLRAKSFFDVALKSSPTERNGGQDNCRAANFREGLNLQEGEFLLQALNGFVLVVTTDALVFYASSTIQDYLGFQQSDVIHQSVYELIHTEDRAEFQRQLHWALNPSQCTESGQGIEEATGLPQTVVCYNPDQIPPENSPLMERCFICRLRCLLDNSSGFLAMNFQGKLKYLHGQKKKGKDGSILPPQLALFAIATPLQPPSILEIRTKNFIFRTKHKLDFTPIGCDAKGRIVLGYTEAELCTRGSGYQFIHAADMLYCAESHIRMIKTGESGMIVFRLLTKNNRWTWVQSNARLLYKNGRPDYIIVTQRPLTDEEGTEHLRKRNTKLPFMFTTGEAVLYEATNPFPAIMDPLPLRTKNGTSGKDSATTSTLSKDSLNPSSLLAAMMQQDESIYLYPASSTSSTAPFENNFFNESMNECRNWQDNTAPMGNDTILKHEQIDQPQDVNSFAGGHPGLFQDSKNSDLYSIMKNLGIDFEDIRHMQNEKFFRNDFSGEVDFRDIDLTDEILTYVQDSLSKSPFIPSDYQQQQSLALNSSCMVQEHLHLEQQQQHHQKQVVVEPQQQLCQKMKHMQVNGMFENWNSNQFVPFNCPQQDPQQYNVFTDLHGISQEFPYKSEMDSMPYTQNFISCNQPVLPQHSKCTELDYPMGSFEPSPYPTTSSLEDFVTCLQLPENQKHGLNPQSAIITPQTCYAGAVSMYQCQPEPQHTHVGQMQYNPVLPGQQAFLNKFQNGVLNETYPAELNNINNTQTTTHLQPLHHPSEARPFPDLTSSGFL
Structure (SMILES),activation,Potency
C=CC(C)(CCC=C(C)C)OC(=O)CC(C)C (stereo not given),-0.957% (inactive),
COC(=O)CCS,1.49% (inactive),
CC(C)(c1ccccc1)c1ccccc1,0.777% (inactive),
COc1ncnc(NS(=O)(=O)c2ccc(N)cc2)c1OC,-2.64% (inactive),
CC1(C)[C@H](C(=O)O)N2C(=O)C[C@H]2S1(=O)=O,-1.86% (inactive),
CCCCC(CC)CN (stereo not given),5.63% [at 95 µM] (inactive),
Cc1ccc(C(C)(C)O)cc1,2.48% (inactive),
CN1C(=O)OC(C)(C)C1=O,,inactive
C=C/C(C)=C/C/C=C(\C)CCC=C(C)C,1.64% (inactive),
CC(CO)CO,-0.365% [at 95 µM] (inactive),
C=C(C)C(=O)OCCOCCOC(=O)C(=C)C,4.14% (inactive),
O=C(/C=C/c1ccccc1)OCCc1ccccc1,1.28% (inactive),
c1csc(SSc2cccs2)c1,-0.884% (inactive),
CCCCOc1ccc(OCCCN2CCOCC2)cc1,4.04% [at 32.5 µM] (inactive),
CC(=O)Nc1ccc(C)cc1C,1.5% (inactive),
C[C@@H](O[C@H]1OCCN(Cc2n[nH]c(=O)[nH]2)[C@H]1c1ccc(F)cc1)c1cc(C(F)(F)F)cc(C(F)(F)F)c1,-1.4% (inactive),
O=C1c2ccccc2C(=O)c2c(O)c(O)cc(O)c21,,10.9 µM (active)
CC(=O)c1ccc([N+](=O)[O-])cc1,-1.7% (inactive),
N#[N+]c1ccc2c(S(=O)(=O)[O-])cccc2c1O,12.7% (inactive),
CC(CCC(=O)O)C(=O)O (stereo not given),-0.666% (inactive),

Structure (SMILES),activation,Potency
C[C@H]1c2cccc(O)c2C(O)=C2C(=O)[C@]3(O)C(O)=C(C(N)=O)C(=O)[C@@H](N(C)C)[C@@H]3[C@@H](O)[C@@H]21,-0.163% (inactive),
CN(C)CCC=C1c2ccccc2C=Cc2ccccc21,-1.61% (inactive),
O=C1c2ccccc2C(=O)C1c1ccc(Br)cc1,,11.9 µM (active)
Nc1ncnc2c1ncn2[C@H]1CC[C@@H](CO)O1,,inactive
CC=C(Cl)Cl,-2.27% (inactive),
O=C(O)C[C@H](NC(=O)OCc1ccccc1)C(=O)O,-2.27% (inactive),
CCOC(=O)C1=C(C)NC(C)=C(C(=O)OC)C1c1cccc(Cl)c1Cl (stereo not given),,1.88 µM (active)
CCN(CC)CCNC(=O)COc1ccc(OC)cc1,-0.779% (inactive),
C[C@@H]1CC(=O)NN=C1c1ccc(NN=C(C#N)C#N)cc1,,15 µM (active)
CC(=O)NC1(c2cccc(F)c2)CCN(CC[C@@]2(c3ccc(Cl)c(Cl)c3)CN(c3ccccc3)C(=O)CO2)CC1,-8.63% (inactive),
Cc1cscn1,-1.96% (inactive),
CC1(C)[C@@H](OC(=O)CCC(=O)O)CC[C@]2(C)[C@H]3C(=O)C=C4[C@@H]5C[C@@](C)(C(=O)O)CC[C@]5(C)CC[C@@]4(C)[C@]3(C)CC[C@@H]12,-0.194% [at 32.5 µM] (inactive),
CC(C)(O)c1ccc(CNC(=O)c2cccnc2Oc2ccc3nonc3c2)cc1,4.56% (inactive),
O=Cc1c2ccccc2c(Cl)c2ccccc12,2.57% (inactive),
CCCCCCCCCCC(=O)O,1.4% [at 95 µM] (inactive),
Clc1cc(Cl)nc(Cl)n1,-6.16% [at 95 µM] (inactive),
C[C@@H](CN(C)C)CN1c2ccccc2Sc2ccccc21,-0.453% [at 32.5 µM] (inactive),
C=C(C)[C@@H]1CCC2=CCC[C@@H](C)[C@]2(C)C1,-0.292% (inactive),
COc1ccccc1N1CCN(CC(O)COc2cccc3ccccc23)CC1 (stereo not given),,29.8 µM (active)
CCOC(=O)[C@H](CCc1ccccc1)N[C@@H](C)C(=O)N(CC(=O)O)C1Cc2ccccc2C1,3.18% (inactive),
